Eleven compounds from PubChem BioAssay (NCATS) can be followed below.

Results filed as inconclusive are left out. A number with no mark means an inactive call. Calls of active or inactive are those of the source. Calls follow the shape of the dose curve; as a rule, active = well fitted inhibition curve with a large enough effect; inconclusive = small, poorly fitted or top-dose-only effect; inactive = flat fitted curve, though single readings scatter.
Potency is read from the fitted curve at half-maximal effect.

In this assay the test system is Zika virus NS2B-NS3 protease (unlinked complex). In words: Confirmatory screen GU AMC qHTS for Zika virus inhibitors (AID 1347153). Also: nearly all actives have a fitted effect of over 70% in size.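 As to activity, negative = inhibition: percent inhibition with 0% = no inhibitor control and 100% = no enzyme control.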 The settings on record: Recombinant NS2B-NS3 protease, AMC substrate fluorescence; series mostly up to 57.1 µM; activity, negative = inhibition: at the top concentration. The text has this:
Assay Submitters (PI): Avindra Nath, Ph.D., National Institute of Neurological Disorders and Stroke (NINDS), Bethesda, MD Radhakrishnan Padmanabhan, Ph.D., Georgetown University (GU), Washington D.C. Zika Virus causes congenital defects, including microcephaly and is associated with Guillain-Barre syndrome, eningoencephalitis and myelitis in infected adult. […] Using a target-based approach, we hope to establish a screening paradigm to uncover novel, cell-active NS2B-NS3 protease (Zika Virus) specific inhibitors from NCATS' collection of small molecules using qHTS. […] Active compounds in the primary screen are re-acquired and re-screened to confirm NS2B-NS3 protease inhibition. Early Translation Branch (ETB) National Center for Advancing Translational Sciences (NCATS), Rockville, MD National Institute of Health (NIH), Bethesda, Maryland
Materials: Padmanabhan lab provided the NS2B hydrophilic domain and NS3 protease domain in a noncovalent complex used for the unlinked assay. Control compound aprotinin is obtained from Thermo Scientific (#78432; Waltham, Massachusetts). NS2B-NS3 AMC substrate (Bz-Nle-Lys-Arg-Arg-AMC; Nle-KRR-AMC) purchased from Bachem (#I-1995; Torrance, CA). Ac-VKTGKR-AMC purchased from Genscript or Bachem, Ac-FAAGKR-AMC purchased from Genscript, Ac-GLVKRR-AMC purchased from Genscript, Ac-LKKR-AMC purchased from Genscript. GU AMC unlinked NS2B-NS3 protease qHTS protocol: Briefly, 3 microL of Zika virus unlinked NS2B-NS3 protease (25 nM for linked final concentration), in assay buffer (10 mM Tris-HCl pH 8.0 with 0.01% Tween 20) was dispensed into a 1,536-well solid-bottom black plate (Greiner Bio One, Monroe, NC). Twenty-three nL of compounds (final concentration range 7.28 nM to 114 microM) or control Aprotinin (final concentration range 3.47 nM to 114 microM) were transferred via Wako Pin-tool (Wako Automation, Richmond, VA). Samples were incubated (room temperature, protected from light) for 15 minutes followed by a 1 microL AMC substrate addition of (final concentration of 10 microM; Km = 18.3 µM). Plates were then read immediately on a ViewLux High-throughput CCD imager (PerkinElmer, Waltham, MA) equipped with standard UV fluorescence optics (340(30) nm excitation, 450(20) nm emission) then incubated (room temperature, protected from light) for 15 minutes (~20% conversion). The change in fluorescence intensity over the 15-minute reaction period was normalized against no-inhibitor and no-enzyme controls and the resulting percent inhibition data were fitted to a 4-parameter Hill equation. Aprotinin was used as the intraplate control.
(Quantitative high-throughput screening tests each substance at several concentrations.)
For `CC(C)c1ccccc1Cc1cc(C(=O)Nc2ccc(S(=O)(=O)c3ccccc3C(C)(C)C)cc2)c(O)c(O)c1O`, the “activity, negative = inhibition” value was -10.4% [at 111 µM]. For `O=C(Nc1cc(C(F)(F)F)cc(C(F)(F)F)c1)c1cc(Cl)ccc1O`, the Potency is 49.4 µM (active). Take `Cc1c(C)n(Cc2ccc(-c3ccccc3C(=O)O)cc2)c2ccc(C(=O)N[C@@H](C)c3ccc([N+](=O)[O-])cc3)cc12`: the Potency was 21.5 µM (active). Still for that read-out and setting: under `C[C@@]12O[C@@H](C[C@]1(O)CO)n1c3ccccc3c3c4c(c5c6ccccc6n2c5c31)CNC4=O` stands 24.1 µM (active). With `Cc1ccc(C(=O)Nc2cccc(C(F)(F)F)c2)cc1-c1ccc2nc(NCCN3CCOCC3)ncc2c1`, the “activity, negative = inhibition” value is -27.9%. On to `COc1cc(C(=O)NS(=O)(=O)c2ccccc2C)ccc1Cc1cn(C)c2ccc(NC(=O)OC3CCCC3)cc12`, for which the Potency is 17.1 µM (active). For `Cc1cc(N2CCOCC2)cc2[nH]c(-c3c(NC[C@@H](O)c4cccc(Cl)c4)cc[nH]c3=O)nc12`, the “activity, negative = inhibition” value is -3.48%.

Consider `CCN1CCN(Cc2ccc(-c3cc4c(N[C@H](C)c5ccccc5)ncnc4[nH]3)cc2)CC1`, for which the Potency was 49.4 µM (active). Still for that read-out and setting: under `CCS(=O)(=O)c1cccc(-c2cc(C(=O)NC3CCN(C)CC3)c(C)c3[nH]c4ncc(C)cc4c23)c1` stands 24.1 µM (active). In the case of `CCN(CC)CCCCNc1ncc2cc(-c3cc(OC)cc(OC)c3)c(NC(=O)NC(C)(C)C)nc2n1`, the “activity, negative = inhibition” value is -18.5%.

`N#Cc1c(O)c2c(-c3ccc(-c4ccccc4O)cc3)csc2[nH]c1=O`: the Potency was 9.61 µM (active).
